AmpC inh no detg: qHTS Inhibitors of AmpC Beta-Lactamase (assay without detergent); P00811; AmpC nitrocefin hydrolysis, absorbance 480 nm, 0.0001% Triton; Potency, µM (doses to about 57.1 µM), for inactives: at the top dose activity change, negative = inhibition, actives largely listed as inhibitors; actives 0.52% (n = 330,000);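 further: plate controls were no compound for no effect and no enzyme for full effect; nearly all actives have a fitted effect of over 20% in size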
Target sequence (P00811 whole entry, looked up): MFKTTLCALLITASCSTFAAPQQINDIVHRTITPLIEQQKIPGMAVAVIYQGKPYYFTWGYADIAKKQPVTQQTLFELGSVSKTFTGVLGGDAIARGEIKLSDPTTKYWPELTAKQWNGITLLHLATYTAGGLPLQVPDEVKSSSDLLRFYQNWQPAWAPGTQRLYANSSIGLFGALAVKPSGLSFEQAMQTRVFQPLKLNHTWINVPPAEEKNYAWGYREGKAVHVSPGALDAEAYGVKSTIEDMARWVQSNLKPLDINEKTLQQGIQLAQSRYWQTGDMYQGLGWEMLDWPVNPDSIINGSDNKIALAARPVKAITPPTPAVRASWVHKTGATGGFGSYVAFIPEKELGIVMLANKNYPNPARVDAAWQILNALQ
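AmpC (5.3 nM in the dispensed reagent) in 20 mM phosphate pH 7.0 with 0.01% (detergent screen) or 0.0001% Triton X-100 was preincubated with compounds for 15 min at room temperature. Nitrocefin was then added from an 800 uM solution, and hydrolysis was followed at 480 nm.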
AmpC inh detg: qHTS Inhibitors of AmpC Beta-Lactamase (assay with detergent); actives 0.041% (n = 370,000); AmpC hydrolysis of nitrocefin, absorbance 480 nm, 0.01% Triton; Potency, µM (top dose mostly 114 µM), for the others: top-dose activity change, negative = inhibition, usual class: inhibitors; P00811;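 further: 0% = no-compound wells and -100% = no-enzyme wells; nearly all actives have a fitted effect of over 25% in size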
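20 mM phosphate pH 7.0 + 0.01% (detergent screen) or 0.0001% Triton X-100; 5.3 nM AmpC reagent; cpd preinc 15 min RT; nitrocefin (800 uM stock) to start; A480 q20 s × 4 min; Activity was normalised to no-enzyme and no-compound control wells.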
MARV entry inh: qHTS for inhibitors of binding or entry into cells for Marburg Virus; Marburg virus pseudotyped entry inhibition, cell reporter; Potency, µM (top dose mostly 37.8 µM), without a hit: at the top dose activity change, negative = inhibition, most hits filed as inhibitors; actives 1.8% (n = 300,000); calls by dose curve; tested in HEK293 cells
LASV entry inh: qHTS for Inhibitors of binding or entry into cells for Lassa Virus; actives 1.2% (n = 300,000); Potency, µM (series often up to 37.9 µM), without a hit: at the top dose activity change, negative = inhibition, actives largely listed as inhibitors; AID 540256, 2011; Lassa virus pseudotype entry inhibition, cell reporter; calls by dose curve; tested in HEK293 cells; further: nearly all actives have a fitted effect of over 50% in size
AMA1-RON2 inh: qHTS for Inhibitors of AMA1-RON; Towards Development of Antimalarial Drug Lead: Primary Screen; Plasmodium falciparum AMA1 (3D7) - RON2 peptide interaction; actives 0.2% (n = 360,000); AlphaScreen AMA1-biotinylated RON2 peptide binding; Potency, µM (highest dose often 58.2 µM), inactives show at the highest dose activity change, negative = inhibition, actives largely listed as inhibitors;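 further: 0% = vehicle wells and -100% = peptide control; nearly all actives have a fitted effect of over 45% in size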
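AMA1 (3D7) with his tag at 25 nM final met compounds first, then biotinylated RON2 peptide at 25 nM; detection used donor plus acceptor beads, 10 µg/mL apiece, read by AlphaScreen after 30 min at room temperature.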
* hit, by the source's call; ? = inconclusive; · = not tested or not shown; ! = a repeat was not active; [ ] = another dose, or the depositor's remark. Only some compounds are listed: those with a hit (about 2.3% of all), similar ones and a draw of the others. Unless noted, the call rests on the fitted dose curve; in most records, active means well fitted curve in the direction sought with a large enough effect; inconclusive means small, poorly fitted or top-dose-only effect, or another doubt; inactive means no such curve, though single readings can be large; an effect the other way counts as inactive or inconclusive. Unless noted, on the % scale 0 is the no-effect control and ±100 the full control effect; potency means the concentration at half of the fitted maximal effect.

SMILES | AmpC inh no detg | AmpC inh detg | MARV entry inh | LASV entry inh | AMA1-RON2 inh
CCc1ccc(NC(=O)CSc2nnc(Cc3cccn3C)n2-c2ccc(F)cc2)cc1 | 13µM* | -17% | 9% | · | -2%
COc1ccc(CCNC(=O)c2cc3c(=O)n4ccccc4nc3n(CCN3CCOCC3)c2=N)cc1 | 70% | -12% | 2.8µM* | ? | 2%
CCOC(=O)c1ccc2c(c1)n(CC)c(/C=C/N(C)c1ccccc1)[n+]2CC | 4% | ? | ? | ? | 7%
OC[C@H]1O[C@H](c2ccccc2)C=C[C@H]1O | · | · | -8%[14.2 µM] | · | ·
C[C@@H]1C=CCC(=O)N2[C@H](CC(=O)N[C@@H]1c1ccccc1)C[C@@H](C)[C@@H]2c1ccccc1 | · | · | -24%[14.2 µM] | ? | ·
CC(/C=N/Nc1nc(C)cc(=O)[nH]1)=C\c1ccccc1 | -36% | 5% | · | · | 82%
Cc1cc(-n2c(C)cc(C(=O)CCl)c2C)no1 | -20% | -8% | 2.8µM* | ? | 0%
CCC(=O)Nc1cccc(C(=O)/C=C/c2cccs2)c1 | -16% | -1% | · | · | 9%
N/C(CCN1CCCCC1)=N\O | · | · | -5% | · | ·
COc1cccc(Nc2nc(-c3ccccc3O)nc3ccccc23)c1 | -39% | -9% | · | · | 0%
Cc1nn(-c2ccccc2)c(C)c1/C=N/NC(=O)c1cc(C(C)(C)C)[nH]n1 | -28% | -1% | 4.5µM* | ? | -5%
O=C(CCCCCNC(=S)Nc1ccc(Cl)cc1)C[N+](=O)[O-] | 20µM* | 0% | 5%[46.1 µM] | -6% | 33%
Fc1cccc(COc2ccc(Nc3ncnc4sc(-c5cccs5)cc34)cc2Cl)c1 | · | · | · | 16µM* | ·
CCC(=O)Nc1ccc(NC(=O)c2ccccn2)cn1 | -11% | -5% | ? | 10µM* | 82%
Cc1nc(N2CCN(c3ccccn3)CC2)c2c(C)c(C(=O)Nc3ccccc3F)sc2n1 | -19% | 1% | ? | ? | -13%
OCc1cc(C(O)CNCCCCCCOCCCCc2ccccc2)ccc1O (configuration not stated) | 23% | -6% | 11µM*! | ? | 5%
COc1ccc(C(=O)NC(=S)Nc2ccc3[nH]c(=O)[nH]c3c2)cc1 | -14% | -6% | -18%[46.1 µM] | 2%[46.1 µM] | -5%
COc1ccc(CN2CCCCCC2)cc1 | -16% | ? | -3% | 18% | -2%
Cc1cccc(C(=O)CC(=O)c2cc(Cl)ccc2O)c1 | -41% | -7% | -82% | ? | 82%
COc1ccc(Nc2nc(N3CCCC3)c3ccccc3n2)cc1 | -16% | -9% | 1.6µM* | ? | ?
CCOc1ccc(Nc2cc(C)nc(-n3nc(C)cc3C)n2)cc1 | 43% | ? | 0.25µM* | ? | -15%
Cn1c(Cl)cnc1C1CC(=O)c2cc(Cl)ccc2O1 (configuration not stated) | 0% | 9% | 10µM* | ? | -26%
O=C(Nc1ccccc1Br)C1CC(=O)N(c2ccc3c4c(cccc24)CC3)C1 (configuration not stated) | 11% | ? | 10µM* | ? | -1%
CCS(=O)(=O)c1ncc(Cl)c(C(=O)Nc2ccc(S(=O)(=O)N(C)c3ccccc3)cc2)n1 | 25% | 3% | 11µM* | ? | -11%
Cc1cccc(C(=O)NC(=S)NCc2ccccc2)c1 | · | · | 14% | 18µM* | -4%
SMILES | AmpC inh no detg | AmpC inh detg | MARV entry inh | LASV entry inh | AMA1-RON2 inh
CC1=C(C(=O)c2ccccc2)C(c2ccc(O)cc2)NC(=S)N1 (configuration not stated) | -24% | 8% | · | · | -2%
CCCC(=O)N1CC(=O)Nc2ccc(Br)cc2C1c1ccc(F)cc1 (configuration not stated) | -24% | 4% | 11µM* | -5%[46.1 µM] | 3%
Cc1cccc(-n2c(C)cc(C(=O)C(=O)Nc3ccccc3F)c2C)c1C | · | 25% | 5%[46.1 µM] | 12%[46.1 µM] | ·
O=C(Nc1ccc(OC(F)(F)F)cc1)C1CCN(S(=O)(=O)c2ccc3[nH]c(=O)ccc3c2)CC1 | · | -7% | · | -1%[46.1 µM] | ·
CCCC[C@]1(C(=O)OCC)C[C@H](CN2CCOCC2)OC1=O | · | · | 5% | · | ·
Cc1ccc(-c2cc(-c3ccccc3)no2)c(O)c1 | -14% | 1% | ? | 5µM* | -4%[11.6 µM]
CC1=CCC2C(=O)N(c3ccc4ccccc4n3)C(=O)C2C1 (configuration not stated) | 0.14µM* | 0% | 5% | 12% | -2%
CN(C(=O)CN1C(=O)c2ccc([N+](=O)[O-])cc2C1=O)C1CCCCC1 | -4% | · | 9% | 18% | 5%
